Test results from ChEMBL document CHEMBL1961873, “Compounds: GSK PKIS; Assays: Nanosyn kinase panel” (2012).
“And” between values parts separate entries of the source, which are not always exact repeats. Equal values may be shown once.

Experiments:
[1] = target: T1, Aurora kinase A (Homo sapiens) (UniProt O14965); settings: at 1 µM;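 note: values are mean percent inhibition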
T1 sequence (whole entry): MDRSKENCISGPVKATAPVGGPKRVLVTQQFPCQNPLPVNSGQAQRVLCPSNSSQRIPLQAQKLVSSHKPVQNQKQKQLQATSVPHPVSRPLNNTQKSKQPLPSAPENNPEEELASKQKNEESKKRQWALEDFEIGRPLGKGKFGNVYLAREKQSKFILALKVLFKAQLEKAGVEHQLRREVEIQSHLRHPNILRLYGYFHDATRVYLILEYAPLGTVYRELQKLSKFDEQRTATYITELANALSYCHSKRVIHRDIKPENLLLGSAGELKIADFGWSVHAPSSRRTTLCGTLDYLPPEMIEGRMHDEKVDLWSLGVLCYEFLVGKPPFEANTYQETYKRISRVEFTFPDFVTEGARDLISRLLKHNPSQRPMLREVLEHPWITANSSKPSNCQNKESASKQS

[2] = target: Aurora kinase B (Homo sapiens) (UniProt Q96GD4); settings: at 0.1 µM
[3] = target: Aurora kinase B (Homo sapiens) (UniProt Q96GD4); settings: at 1 µM
[4] = target: T2, Aurora kinase C (Homo sapiens) (UniProt Q9UQB9); settings: at 0.1 µM
T2 sequence (whole entry): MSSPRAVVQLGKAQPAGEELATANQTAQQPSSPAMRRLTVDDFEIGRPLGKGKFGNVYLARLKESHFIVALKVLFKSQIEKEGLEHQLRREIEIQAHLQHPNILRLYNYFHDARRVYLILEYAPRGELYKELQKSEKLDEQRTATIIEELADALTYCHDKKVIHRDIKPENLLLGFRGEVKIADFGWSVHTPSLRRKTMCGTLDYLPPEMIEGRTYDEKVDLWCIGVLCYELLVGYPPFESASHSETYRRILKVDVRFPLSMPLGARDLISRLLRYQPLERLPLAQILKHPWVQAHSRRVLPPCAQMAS

[5] = target: T2, Aurora kinase C (Homo sapiens); settings: at 1 µM
[6] = target: Serine/threonine-protein kinase 10 (Homo sapiens) (UniProt O94804); settings: at 0.1 µM
[7] = target: Serine/threonine-protein kinase 10 (Homo sapiens) (UniProt O94804); settings: at 1 µM
[8] = target: T3, Mitogen-activated protein kinase kinase kinase kinase 2 (Homo sapiens) (UniProt Q12851); settings: at 0.1 µM
T3 sequence (whole entry): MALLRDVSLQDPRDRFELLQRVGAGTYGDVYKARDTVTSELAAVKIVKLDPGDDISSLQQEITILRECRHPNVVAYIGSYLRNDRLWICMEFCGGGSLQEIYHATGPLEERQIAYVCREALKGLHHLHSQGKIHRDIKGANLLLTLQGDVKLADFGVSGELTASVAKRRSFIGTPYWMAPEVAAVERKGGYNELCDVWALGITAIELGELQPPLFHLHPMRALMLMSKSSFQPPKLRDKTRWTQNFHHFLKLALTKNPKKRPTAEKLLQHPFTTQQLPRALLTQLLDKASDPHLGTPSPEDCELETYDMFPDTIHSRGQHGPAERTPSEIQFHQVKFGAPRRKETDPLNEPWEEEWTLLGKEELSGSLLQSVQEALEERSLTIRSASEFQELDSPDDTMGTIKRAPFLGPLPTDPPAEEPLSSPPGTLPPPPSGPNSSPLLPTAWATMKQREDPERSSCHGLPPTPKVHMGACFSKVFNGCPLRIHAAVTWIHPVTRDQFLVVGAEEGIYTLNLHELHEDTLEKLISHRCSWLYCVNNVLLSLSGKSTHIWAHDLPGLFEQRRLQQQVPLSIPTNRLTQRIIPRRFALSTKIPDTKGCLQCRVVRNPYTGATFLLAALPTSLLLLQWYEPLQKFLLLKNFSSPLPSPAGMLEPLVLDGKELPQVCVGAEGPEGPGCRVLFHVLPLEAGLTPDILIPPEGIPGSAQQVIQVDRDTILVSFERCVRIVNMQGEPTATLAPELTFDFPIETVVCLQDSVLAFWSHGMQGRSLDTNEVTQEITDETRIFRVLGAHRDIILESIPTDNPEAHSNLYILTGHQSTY

[9] = target: T3, Mitogen-activated protein kinase kinase kinase kinase 2 (Homo sapiens); settings: at 1 µM
[10] = target: Mitogen-activated protein kinase kinase kinase kinase 4 (Homo sapiens) (UniProt O95819); settings: at 0.1 µM
Mitogen-activated protein kinase kinase kinase kinase 4 (Homo sapiens), sequence (O95819 2-1239 limits assumed): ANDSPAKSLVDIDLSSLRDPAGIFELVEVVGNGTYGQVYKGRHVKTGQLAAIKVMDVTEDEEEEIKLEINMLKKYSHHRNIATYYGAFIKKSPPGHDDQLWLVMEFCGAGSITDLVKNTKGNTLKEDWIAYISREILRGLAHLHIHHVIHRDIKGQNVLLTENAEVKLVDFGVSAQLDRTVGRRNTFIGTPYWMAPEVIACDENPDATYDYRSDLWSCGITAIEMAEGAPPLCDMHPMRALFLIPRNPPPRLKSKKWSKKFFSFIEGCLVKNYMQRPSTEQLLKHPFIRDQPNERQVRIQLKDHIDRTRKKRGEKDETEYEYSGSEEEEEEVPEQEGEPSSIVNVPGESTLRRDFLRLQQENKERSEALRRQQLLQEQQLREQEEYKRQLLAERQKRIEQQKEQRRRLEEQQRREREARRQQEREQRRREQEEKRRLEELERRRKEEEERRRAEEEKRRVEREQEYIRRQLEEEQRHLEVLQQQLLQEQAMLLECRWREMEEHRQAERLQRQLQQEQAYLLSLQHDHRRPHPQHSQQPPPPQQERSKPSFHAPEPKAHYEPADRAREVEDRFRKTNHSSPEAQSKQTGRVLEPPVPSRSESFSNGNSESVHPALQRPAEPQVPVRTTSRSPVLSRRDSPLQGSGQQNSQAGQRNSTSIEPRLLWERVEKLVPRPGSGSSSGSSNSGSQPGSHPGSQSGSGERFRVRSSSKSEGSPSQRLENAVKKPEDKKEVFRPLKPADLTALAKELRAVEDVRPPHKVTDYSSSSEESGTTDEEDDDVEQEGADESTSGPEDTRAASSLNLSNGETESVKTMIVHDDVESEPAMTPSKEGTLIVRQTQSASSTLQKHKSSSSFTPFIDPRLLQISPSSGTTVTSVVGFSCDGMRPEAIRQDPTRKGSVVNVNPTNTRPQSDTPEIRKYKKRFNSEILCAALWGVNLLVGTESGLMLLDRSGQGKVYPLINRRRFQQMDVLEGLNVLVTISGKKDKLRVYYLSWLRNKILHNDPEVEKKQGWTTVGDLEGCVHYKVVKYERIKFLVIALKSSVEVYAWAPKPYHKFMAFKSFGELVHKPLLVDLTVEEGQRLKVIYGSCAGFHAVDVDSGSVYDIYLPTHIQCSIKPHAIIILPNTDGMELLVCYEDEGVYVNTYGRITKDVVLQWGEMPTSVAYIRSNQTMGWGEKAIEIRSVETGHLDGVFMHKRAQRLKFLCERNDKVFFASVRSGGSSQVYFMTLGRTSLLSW

Aurora kinase B (Homo sapiens), sequence (Q96GD4 whole entry): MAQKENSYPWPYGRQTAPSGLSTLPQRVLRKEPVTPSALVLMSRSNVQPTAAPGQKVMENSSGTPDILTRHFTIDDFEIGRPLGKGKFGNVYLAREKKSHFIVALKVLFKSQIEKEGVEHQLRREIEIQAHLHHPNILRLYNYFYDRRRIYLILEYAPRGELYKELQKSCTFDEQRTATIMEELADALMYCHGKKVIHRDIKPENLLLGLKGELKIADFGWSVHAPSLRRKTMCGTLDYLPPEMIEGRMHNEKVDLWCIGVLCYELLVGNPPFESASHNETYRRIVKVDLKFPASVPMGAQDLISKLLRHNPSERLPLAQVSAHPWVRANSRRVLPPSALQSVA
Serine/threonine-protein kinase 10 (Homo sapiens), sequence (O94804 whole entry, looked up): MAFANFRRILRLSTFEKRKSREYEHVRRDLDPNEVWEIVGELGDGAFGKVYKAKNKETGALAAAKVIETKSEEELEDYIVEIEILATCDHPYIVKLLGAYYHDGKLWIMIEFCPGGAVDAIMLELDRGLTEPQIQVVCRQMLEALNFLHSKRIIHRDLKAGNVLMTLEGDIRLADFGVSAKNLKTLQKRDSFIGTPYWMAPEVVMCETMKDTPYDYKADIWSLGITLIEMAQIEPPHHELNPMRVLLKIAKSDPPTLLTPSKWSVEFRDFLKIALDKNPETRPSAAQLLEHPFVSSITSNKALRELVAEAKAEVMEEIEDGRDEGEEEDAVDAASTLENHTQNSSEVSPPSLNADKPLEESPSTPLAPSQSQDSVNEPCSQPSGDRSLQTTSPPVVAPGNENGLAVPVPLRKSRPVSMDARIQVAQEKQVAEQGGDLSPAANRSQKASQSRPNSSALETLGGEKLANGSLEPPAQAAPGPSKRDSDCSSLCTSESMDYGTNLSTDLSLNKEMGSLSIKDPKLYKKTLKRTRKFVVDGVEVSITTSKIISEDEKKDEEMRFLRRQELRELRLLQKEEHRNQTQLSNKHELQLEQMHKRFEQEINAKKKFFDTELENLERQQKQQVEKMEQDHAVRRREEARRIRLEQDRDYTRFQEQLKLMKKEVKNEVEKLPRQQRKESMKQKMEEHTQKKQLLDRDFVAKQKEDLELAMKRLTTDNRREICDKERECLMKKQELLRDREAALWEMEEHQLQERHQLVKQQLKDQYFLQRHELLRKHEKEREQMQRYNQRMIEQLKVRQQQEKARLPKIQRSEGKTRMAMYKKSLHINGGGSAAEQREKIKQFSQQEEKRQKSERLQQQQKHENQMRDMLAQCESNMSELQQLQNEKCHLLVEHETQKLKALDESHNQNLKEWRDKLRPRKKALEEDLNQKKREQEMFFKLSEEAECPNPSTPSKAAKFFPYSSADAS

| SMILES | inhibition [1] | inhibition [2] | inhibition [3] | inhibition [4] | inhibition [5] | inhibition [6] | inhibition [7] | inhibition [8] | inhibition [9] | inhibition [10] |
| --- | --- | --- | --- | --- | --- | --- | --- | --- | --- | --- |
| CC1=C(C(=O)Nc2ccc3[nH]ncc3c2)C(c2ccc(F)cc2)N=C(c2ccc(C(F)(F)F)nc2)N1 (stereo not given) | 51% | 3.38% | 16.9% | 3.47% | 21.3% | 0.31% | 2.22% | 1.59% | 2.35% | 2.89% |
| c1ccc(-c2n[nH]cc2-c2ccnc(-c3ccc(OCCn4ccnc4)cc3)c2)nc1 | 11.1% | 1.69% | 15.1% | 1.04% | 7.73% | 2.54% | 4.01% | 3.67% | 7.08% | 42.6% |
| O=C(O[C@H]1CN[C@H](C#Cc2cc3ncnc(Nc4ccc(OCc5cccc(F)c5)c(Cl)c4)c3s2)C1)N1CCOCC1 | 7.57% | 3.72% | 9.81% | 1.9% | 5.83% | 9.8% | 19% | 1.53% | 0.84% | 5.04% |
| O=C(O[C@H]1CN[C@H](C#Cc2cc3ncnc(Nc4ccc5c(cnn5Cc5ccccc5)c4)c3s2)C1)N1CCOCC1 | 3.44% | 0.76% | 11.1% | 2.11% | 27.6% | 0.93% | 7.07% | 0.52% | 2.14% | -0.91% |
| CCCNc1cccc(-n2ncc3c(N/N=C/c4ccncc4)ncnc32)c1 | 70.7% | 14.3% | 43.8% | 17% | 58.5% | 6.3% | 28.4% | 1.16% | 3.57% | 9.69% |
| Fc1ccc(Nc2nccc(-c3c(-c4ccc(C(F)(F)F)cc4)nn4ncccc34)n2)cc1F | 14.1% | 4.71% | 4.62% | 2.92% | 12.9% | 3.37% | 0.68% | 0.94% | 1.77% | 5.44% |
| COc1cc(N2CCN(C(C)C)CC2)ccc1Nc1nc(Nc2cccc3ncccc23)c2cc[nH]c2n1 | 4.47% | 0.66% | 4.9% | 0.27% | -0.31% | 1.54% | 0.74% | 2.02% | 2.89% | 1.88% |
| Cc1c2ccc(N(C)c3ccnc(Nc4cccc(S(N)(=O)=O)c4)n3)cc2nn1C | 72.2% | 12.5% | 54.2% | 15.8% | 81.6% | 23.4% | 64.4% | 7.77% | 41% | 11.1% |
| CS(=O)(=O)CCNCc1ccoc1-c1ccc2ncnc(Nc3ccc(OCc4ccccc4)cc3)c2c1 | 5.63% | 0.11% | 8.33% | 3.25% | 9.46% | -0.07% | 3.99% | 1.72% | 1.42% | 0.34% |
| COc1c(C(N)=O)cc(-c2ccc(Cl)cc2)cc1-c1ccc(S(N)(=O)=O)cc1 | 3.86% | 2.21% | 3.28% | -0.05% | 0.52% | 5.14% | 6.24% | 0.59% | 2.11% | 6.38% |
| COc1ccc(Nc2ncc(-c3ccccc3)o2)cc1OC | 75.4% | 8.72% | 51.1% | 10.2% | 82.2% | -1.08% | 11.2% | 3.92% | 14.3% | 8.63% |
| FC(F)(F)CNc1nccc(-c2cnn3ncccc23)n1 | 1.83% | 1.65% | 4.22% | 0.63% | 2.77% | 2.56% | 6.33% | -0.83% | 1.5% | 1.9% |
| CCS(=O)(=O)c1ccc(OC)c(Nc2ncc(-c3cccc(F)c3)o2)c1 | 26.8% | 4.7% | 3.78% | 0.03% | 5.54% | 12% | 24.3% | 1.31% | 8.13% | 6.47% |
| NS(=O)(=O)c1ccc(N/N=C2\C(=O)Nc3ccc(C(=O)NCc4ccncc4)cc32)cc1 | 54.9% | 3.41% | 11% | 1.92% | 14.6% | 4.56% | 9.47% | 0.75% | 4.07% | 11.2% |
| CN1CCC(C(=O)Nc2n[nH]c3nc(-c4ccc(O)cc4)c(Br)cc23)CC1 | 3.82% and 3.89% | -1.01% and 4.45% | 4.6% and 6.84% | -1.83% and 3.73% | -7.86% and 5.17% | 4.1% and 3% | 13.5% and 9.07% | 4.77% and 3.87% | 24.7% and 19.9% | 7.33% and 2.89% |
